Results filed as inconclusive are left out. Activity calls are given as the source filed them. Unless noted, the call rests on the fitted dose curve; in most records, active means well fitted curve in the direction sought with a large enough effect; inconclusive means small, poorly fitted or top-dose-only effect, or another doubt; inactive means no such curve, though single readings can be large; an effect the other way counts as inactive or inconclusive. Peptide text beside a SMILES is read from it.
How the values were obtained:
[1] = biological target: Alpha-galactosidase A (Homo sapiens) (UniProt P06280); assay: Counterscreen for Glucocerebrosidase Inhibitors: qHTS Assay for Human alpha-Galactosidase at pH 4.5 (AID 992)
Chain of Alpha-galactosidase A (Homo sapiens) (P06280 whole entry, looked up): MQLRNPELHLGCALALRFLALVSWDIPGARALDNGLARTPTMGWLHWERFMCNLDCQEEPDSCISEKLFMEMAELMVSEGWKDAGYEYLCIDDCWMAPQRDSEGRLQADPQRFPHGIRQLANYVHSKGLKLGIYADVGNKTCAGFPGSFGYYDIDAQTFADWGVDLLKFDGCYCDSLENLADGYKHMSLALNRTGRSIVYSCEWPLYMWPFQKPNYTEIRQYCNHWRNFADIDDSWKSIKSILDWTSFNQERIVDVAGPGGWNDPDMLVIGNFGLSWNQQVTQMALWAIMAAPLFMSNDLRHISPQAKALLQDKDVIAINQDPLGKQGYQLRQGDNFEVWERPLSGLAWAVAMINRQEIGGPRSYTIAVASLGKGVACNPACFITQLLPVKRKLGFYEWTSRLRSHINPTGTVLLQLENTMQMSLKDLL
Outline: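 Read-out is 4-methylumbelliferone fluorescence (365 nm excitation, 440 nm emission) after a pH 10 NaOH/glycine stop. Reactions held 2 nM enzyme and 80 uM substrate at pH 4.5 for 20 min at room temperature.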

[2] = biological target: alpha-glucosidase (Oryza sativa, rice) (UniProt Q653V4); assay: Counterscreen for Glucocerebrosidase Inhibitors: qHTS Assay for Rice alpha-Glucosidase at pH 5.0 (AID 997)
Outline: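 Rice alpha-glucosidase (4 nM final) with 400 uM 4-methylumbelliferyl-alpha-D-glucopyranoside in citrate buffer pH 5.0, 20 min at room temperature, stopped at pH 10; fluorescence 365/440 nm, compounds 0.7 nM–77 uM, AC50 from Hill fits.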

[3] = Validation of Assay for Modulators of Lamin A Splicing (AID 1459; active means well fitted curve in the direction sought with a large enough effect in the signal ratio; the % refers to the signal ratio;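 further: cells exposed to compound for two days before reading; ratio rise marks activators and ratio drop marks inhibitors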)
Outline: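 Dual-reporter HeLa S3 line (lamin A-EGFP minigene, DsRed2) treated with compounds 48 hrs, 0.5% DMSO final. Endpoint: EGFP/DsRed2 total intensity ratio from laser-scanning microplate cytometry.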

[4] = Cell Viability - LYMP2-023 (AID 975);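 further: cells exposed to compound for 24 hours at 37 °C; nearly all actives have a fitted effect of over 55% in size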; further: potency means the concentration at half of the fitted maximal effect
Outline: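 Concentration-dependent drop in intracellular ATP measures acute cytotoxicity in a human lymphoblastoid line treated for 24 hours in complete culture medium. AC50 values are taken from Hill-equation fits of qHTS data.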

[5] = Cell Viability - LYMP2-025 (AID 976); further: potency means the concentration at half of the fitted maximal effect
Outline: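 In qHTS format, LYMP2-025 lymphoblastoid cells in complete culture medium received compound for 24 hr; ATP-based CellTiter-Glo signal gave viability, with AC50 derived by Hill equation.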

[6] = Cell Viability - LYMP2-002 (AID 977); further: potency means the concentration at half of the fitted maximal effect
Outline: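 Luminescent ATP readout (CellTiter-Glo, 30 min room temperature) after 24 h compound exposure at 37 C of a human lymphoblastoid line, 2500 cells/well. AC50 values derived by standard Hill fitting of qHTS concentration-response data.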

[7] = Cell Viability - LYMP2-006 (AID 978);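 further: cells exposed to compound for 24 hours; nearly all actives have a fitted effect of over 60% in size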; further: potency means the concentration at half of the fitted maximal effect
Outline: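 In this cytotoxicity screen, the human lymphoblastoid line grew in complete medium with test compounds for 24 hr at 37 C. Cellular ATP served as the viability signal.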

[8] = Cell Viability - LYMP2-007 (AID 979);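 further: cells exposed to compound for 24 h before reading; nearly all actives have a fitted effect of over 60% in size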; further: potency means the concentration at half of the fitted maximal effect
Outline: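 Acute toxicity is scored as a concentration-dependent fall in intracellular ATP in human lymphoblastoid cells treated 24 hr at 37 C, measured by luciferase luminescence; Hill-equation modelling yields AC50.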

[9] = Cell Viability - LYMP2-008 (AID 980); further: nearly all actives have a fitted effect of over 60% in size; further: potency means the concentration at half of the fitted maximal effect
Outline: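 Acute cytotoxicity is scored as concentration-dependent loss of cellular ATP in a human lymphoblastoid line after 24 hr treatment at 37 C. ATP is quantified by luciferase luminescence.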

[10] = Cell Viability - LYMP2-010 (AID 981);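 further: cells exposed to compound for 24 hours at 37 °C; nearly all actives have a fitted effect of over 55% in size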; further: potency means the concentration at half of the fitted maximal effect
Outline: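 Acute toxicity is scored as a concentration-dependent loss of cellular ATP in human lymphoblastoid cells after 24 hr compound exposure in complete medium. Tetraoctylammonium bromide is the positive control.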

[11] = Cell Viability - LYMP2-012 (AID 982);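 further: cellular ATP by luciferase luminescence where a drop means cytotoxicity; cells exposed to compound for one day before reading; nearly all actives have a fitted effect of over 55% in size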; further: potency means the concentration at half of the fitted maximal effect
[12] = Cell Viability - LYMP2-014 (AID 983); further: nearly all actives have a fitted effect of over 50% in size; further: potency means the concentration at half of the fitted maximal effect
Outline: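 Decrease in intracellular ATP after 24 hr treatment at 37 C, measured by luciferase luminescence, indicated cytotoxicity. Concentration-response data were fitted with the standard Hill equation to give AC50.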

[13] = Cell Viability - LYMP2-016 (AID 984);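 further: cells exposed to compound for 24 hours at 37 °C; nearly all actives have a fitted effect of over 55% in size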; further: potency means the concentration at half of the fitted maximal effect
Outline: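 Concentration-dependent ATP depletion measured in LYMP2-016 lymphoblastoid cells, 24 h, 37 C; luciferase-based luminescent detection; Hill-equation AC50.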

[14] = Cell Viability - LYMP2-018 (AID 985);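 further: compound exposure lasted 24 hr at 37 °C; nearly all actives have a fitted effect of over 50% in size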; further: potency means the concentration at half of the fitted maximal effect
Outline: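 Acute cytotoxicity is scored as a concentration-dependent drop in intracellular ATP after 24 hr exposure of the lymphoblastoid line in complete culture medium, measured by luciferase luminescence. Potency is expressed as AC50 from Hill modelling.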

[15] = Cell Viability - LYMP2-020 (AID 986); further: nearly all actives have a fitted effect of over 55% in size; further: potency means the concentration at half of the fitted maximal effect
Outline: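 Acute cytotoxicity in a human lymphoblastoid line is scored as a concentration-dependent fall in cellular ATP after 24 hr at 37 C in complete medium. The positive control is tetraoctylammonium bromide, and potency is given as Hill-fit AC50.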

[16] = Cell Viability - LYMP2-022 (AID 987); further: nearly all actives have a fitted effect of over 55% in size; further: potency means the concentration at half of the fitted maximal effect
Outline: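 Acute toxicity in a human lymphoblastoid line is scored as decreased intracellular ATP after 24 hr compound treatment at 37 C. ATP is measured by CellTiter-Glo luminescence; curves are fitted with the Hill equation to give AC50.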

[17] = Cell Viability - LYMP2-024 (AID 988);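 further: cells exposed to compound for 24 hr at 37 °C; nearly all actives have a fitted effect of over 60% in size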; further: potency means the concentration at half of the fitted maximal effect
Outline: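 Acute toxicity is measured as concentration-dependent loss of intracellular ATP in a human lymphoblastoid line treated 24 hours at 37 C. Luciferase luminescence quantifies ATP; AC50 values come from standard Hill-equation modelling.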

[18] = Cell Viability - LYMP2-026 (AID 989); further: nearly all actives have a fitted effect of over 50% in size; further: potency means the concentration at half of the fitted maximal effect
Outline: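 Concentration-dependent loss of intracellular ATP in human lymphoblastoid cells after 24 hr at 37 C, quantified by luciferase luminescence. AC50 derived from standard Hill equation.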

[19] = Cell Viability - LYMP1-002 - Assay at 24 hr (AID 993); further: potency means the concentration at half of the fitted maximal effect
Outline: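 qHTS, LYMP1-002 lymphoblastoid, 24 h cpd, 37 C, CellTiter-Glo ATP luminescence; AC50 via Hill eq.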

[20] = Cell Viability - LYMP1-002 - Assay at 40 hr (AID 994); further: nearly all actives have a fitted effect of over 60% in size; further: potency means the concentration at half of the fitted maximal effect
Outline: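 Viability in the human lymphoblastoid line was measured as intracellular ATP via CellTiter-Glo after 40 hr compound exposure. Tetraoctylammonium bromide served as positive control.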

Measured: Potency

O=c1c(O)c(-c2cc(O)c(O)c(O)c2)oc2cc(O)cc(O)c12
inactive: [1] | [2] | [3]

C[C@H](Cc1ccc(O)c(O)c1)[C@@H](C)Cc1ccc(O)c(O)c1
inactive: [1] | [2] | [3]

O=C(CCc1ccc(O)cc1)c1c(O)cc(O)cc1O
inactive: [1] | [2] | [3]

CCCc1cc(=O)[nH]c(=S)[nH]1
not listed: [1] | [2] | [3]
inactive: all other assays above

NS(=O)(=O)c1cc(C(=O)O)c(NCc2ccco2)cc1Cl
not listed: [1] | [2] | [3]
inactive: all other assays above

O=C1c2c(O)cc(O)cc2OC(c2ccc(O)c(O)c2)C1O (centres undefined)
inactive: [3]

Cc1nc2n(c(=O)c1CCN1CCC(c3noc4cc(F)ccc34)CC1)CCCC2
inactive: [1] | [2] | [3]

C[C@@H](N)C1CCC(C(=O)Nc2ccncc2)CC1 (some centres undefined)
inactive: [3]

CC1(C)NC(=O)N(c2ccc([N+](=O)[O-])c(C(F)(F)F)c2)C1=O
inactive: [1] | [2] | [3]

OC(CN1CCN(c2cccc(Cl)c2)CC1)C(c1ccccc1)c1ccccc1 (centres undefined)
inactive: [3]

O=C1c2ccccc2-c2n[nH]c3cccc1c23
inactive: [1] | [2] | [3]

Nc1nc(OCc2ccccc2)c2[nH]cnc2n1
inactive: [1] | [2] | [3]

CN(C)c1ccc2nc3ccc(=[N+](C)C)cc-3sc2c1
active: [4] 3.98 µM | [5] 3.98 µM | [6] 3.16 µM | [7] 5.01 µM | [8] 7.94 µM | [9] 3.16 µM | [10] 6.31 µM | [11] 6.31 µM | [12] 3.98 µM | [13] 3.98 µM | [14] 7.94 µM | [15] 7.94 µM | [16] 6.31 µM | [17] 6.31 µM | [18] 7.94 µM | [19] 10 µM | [20] 7.94 µM

CCCCC(CC)COC(=O)C(C#N)=C(c1ccccc1)c1ccccc1 (centres undefined)
not listed: [1] | [2] | [3]
inactive: all other assays above

CN(C)CCCC1(c2ccc(F)cc2)OCc2cc(C#N)ccc21 (centres undefined)
inactive: [3]

CC1(C)C(=O)N(CCN2CCC(C(=O)c3ccc(F)cc3)CC2)c2ccccc21
inactive: [1] | [2] | [3]

COc1c2occc2cc2ccc(=O)oc12
not listed: [1] | [2] | [3]
inactive: all other assays above

COc1cc2nc(N3CCN(C(=O)C4CCCO4)CC3)nc(N)c2cc1OC (centres undefined)
inactive: [3]

Cc1cc(O)c2c(c1)C(=O)c1cc(O)cc(O)c1C2=O
inactive: [5] | [11] | [16] | [1] | [19] | [20] | [2] | [3]

CC(=O)N1CCN(c2ccc(OC[C@H]3CO[C@](Cn4ccnc4)(c4ccc(Cl)cc4Cl)O3)cc2)CC1
inactive: [1] | [2] | [3]

Cc1cccc(C#Cc2ccccc2)n1
inactive: [1] | [2] | [3]

O=C(NCC1CCCCN1)c1cc(OCC(F)(F)F)ccc1OCC(F)(F)F (centres undefined)
inactive: [3]

Oc1ccc(-c2nc(-c3ccc(F)cc3)c(-c3ccncc3)[nH]2)cc1
inactive: [1] | [2]

COc1ccc2cc([C@H](C)C(=O)O)ccc2c1
inactive: [1] | [2]

CCN(CC)C(=S)SSC(=S)N(CC)CC
inactive: [1] | [2]

CCc1nc(N)nc(N)c1-c1ccc(Cl)cc1
active: [8] 50.1 µM
inactive: [4] | [5] | [7] | [12] | [13] | [14] | [15] | [16] | [18] | [19]

O=C1NC(=O)C(c2ccccc2[N+](=O)[O-])=C1Nc1ccc(O)c(Cl)c1
inactive: [1] | [2]

CNC[C@H](O)c1ccc(O)c(O)c1
inactive: [1] | [2]

NC(=NCc1ccccc1)NC(=O)c1nc(Cl)c(N)nc1N
inactive: [1] | [2]

CC(C)c1ccc2c(c1)c(SC(C)(C)C)c(CC(C)(C)C(=O)O)n2Cc1ccc(Cl)cc1
inactive: [1] | [2]

O=c1cc(N2CCOCC2)oc2c(-c3ccccc3)cccc12
inactive: [1] | [2]

CS(=O)(=O)OCCCCOS(C)(=O)=O
not listed: [1] | [2] | [3]
inactive: all other assays above

Nc1ccc(S(N)(=O)=O)cc1
not listed: [1] | [2] | [3]
inactive: all other assays above

O=Nc1c(-c2c(O)[nH]c3cc(Br)ccc23)[nH]c2ccccc12
inactive: [1] | [2]

COC(=O)[C@H](Cc1ccccc1)NC(=O)[C@@H](N)CC(=O)O (H-Asp-Phe-OMe)
not listed: [1] | [2] | [3]
inactive: all other assays above

Cc1c(OCC(F)(F)F)ccnc1CS(=O)c1nc2ccccc2[nH]1 (centres undefined)
inactive: [1] | [2]

Cc1ccc(C)c(OCCCC(C)(C)C(=O)O)c1
not listed: [1] | [2] | [3]
inactive: all other assays above

O=c1c(O)c(-c2ccc(O)cc2O)oc2cc(O)cc(O)c12
inactive: [1] | [2]

c1ccc2[nH]c(-c3cscn3)nc2c1
not listed: [1] | [2] | [3]
inactive: all other assays above

CC(=O)Nc1ccc(O)cc1
not listed: [1] | [2] | [3]
inactive: all other assays above

COc1ccccc1N1CCN(CCN(C(=O)C2CCCCC2)c2ccccn2)CC1
inactive: [1] | [2]

NCCCCNCCCN
inactive: [1] | [2]

O=c1ccc2ccc(O)c(O)c2o1
inactive: [1] | [2]

O=C(O)c1cccnc1Nc1cccc(C(F)(F)F)c1
inactive: [1] | [2]

NNc1nncc2ccccc12
inactive: [1] | [2]
